Substitutions are numbered along the chain they refer to; changes in the protein carry UniProt numbers. In all, about 16,000 sequences were measured (“ka relative to ugcaugu”: median about 0.0091, highest 2% from about 0.032 on). The list comes from a sample in which the highest values are over-represented; it also holds similar and randomly drawn sequences.

The labels stand for the following.
T1: RBFOX1 RRM (Homo sapiens, UniProt Q9NWB1 109-208)
T1 sequence: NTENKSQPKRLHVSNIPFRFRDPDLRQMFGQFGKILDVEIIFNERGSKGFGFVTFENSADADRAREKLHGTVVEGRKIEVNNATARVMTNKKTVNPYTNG

B1: GUUAGAA (DNA:RNA)
RNA: GGGAGACCGGAAUUCAGAUUGUCCGUUAGAAUUAAAUCCCGUCGUAGCCACCA
DNA 1: CAATCTGAATTCCGGTCTCCC
DNA 2: TGGTGGCTACGACGGGATT
B2: AGUGUCU (DNA:RNA)
RNA: B1 RNA with G25A, U26G, A28G, G29U, A30C, A31U
DNA 1: CAATCTGAATTCCGGTCTCCC
DNA 2: TGGTGGCTACGACGGGATT
B3: AGAUAUU (DNA:RNA)
RNA: GGGAGACCGGAAUUCAGAUUGUCCAGAUAUUUUAAAUCCCGUCGUAGCCACCA
DNA 1: CAATCTGAATTCCGGTCTCCC
DNA 2: TGGTGGCTACGACGGGATT
B4: AGUGGUA (DNA:RNA)
RNA: B3 RNA with A27U, U28G, A29G, U31A
DNA 1: CAATCTGAATTCCGGTCTCCC
DNA 2: TGGTGGCTACGACGGGATT
B5: GGGGCAA (DNA:RNA)
RNA: B1 RNA with U26G, U27G, A28G, G29C
DNA 1: CAATCTGAATTCCGGTCTCCC
DNA 2: TGGTGGCTACGACGGGATT
B6: CGGGCAA (DNA:RNA)
RNA: B1 RNA with G25C, U26G, U27G, A28G, G29C
DNA 1: CAATCTGAATTCCGGTCTCCC
DNA 2: TGGTGGCTACGACGGGATT
B7: GGGCAGU (DNA:RNA)
RNA: B3 RNA with A25G, A27G, U28C, U30G
DNA 1: CAATCTGAATTCCGGTCTCCC
DNA 2: TGGTGGCTACGACGGGATT
B8: GGGCAAA (DNA:RNA)
RNA: B1 RNA with U26G, U27G, A28C, G29A
DNA 1: CAATCTGAATTCCGGTCTCCC
DNA 2: TGGTGGCTACGACGGGATT
B9: GGGGCAG (DNA:RNA)
RNA: B1 RNA with U26G, U27G, A28G, G29C, A31G
DNA 1: CAATCTGAATTCCGGTCTCCC
DNA 2: TGGTGGCTACGACGGGATT
B10: CGGGCAG (DNA:RNA)
RNA: B3 RNA with A25C, A27G, U28G, A29C, U30A, U31G
DNA 1: CAATCTGAATTCCGGTCTCCC
DNA 2: TGGTGGCTACGACGGGATT
B11: CCAUAAU (DNA:RNA)
RNA: B3 RNA with A25C, G26C, U30A
DNA 1: CAATCTGAATTCCGGTCTCCC
DNA 2: TGGTGGCTACGACGGGATT
B12: CCUAAGA (DNA:RNA)
RNA: B1 RNA with G25C, U26C, G29A, A30G
DNA 1: CAATCTGAATTCCGGTCTCCC
DNA 2: TGGTGGCTACGACGGGATT
B13: GUAGGGA (DNA:RNA)
RNA: B1 RNA with U27A, A28G, A30G
DNA 1: CAATCTGAATTCCGGTCTCCC
DNA 2: TGGTGGCTACGACGGGATT
B14: CUCCGUG (DNA:RNA)
RNA: B1 RNA with G25C, U27C, A28C, A30U, A31G
DNA 1: CAATCTGAATTCCGGTCTCCC
DNA 2: TGGTGGCTACGACGGGATT
B15: CGGUUAU (DNA:RNA)
RNA: B3 RNA with A25C, A27G, A29U, U30A
DNA 1: CAATCTGAATTCCGGTCTCCC
DNA 2: TGGTGGCTACGACGGGATT
B16: CAGCACG (DNA:RNA)
RNA: B3 RNA with A25C, G26A, A27G, U28C, U30C, U31G
DNA 1: CAATCTGAATTCCGGTCTCCC
DNA 2: TGGTGGCTACGACGGGATT
B17: CGCACGU (DNA:RNA)
RNA: B3 RNA with A25C, A27C, U28A, A29C, U30G
DNA 1: CAATCTGAATTCCGGTCTCCC
DNA 2: TGGTGGCTACGACGGGATT
B18: GCACGUU (DNA:RNA)
RNA: B3 RNA with A25G, G26C, U28C, A29G
DNA 1: CAATCTGAATTCCGGTCTCCC
DNA 2: TGGTGGCTACGACGGGATT
B19: CGCACGG (DNA:RNA)
RNA: B3 RNA with A25C, A27C, U28A, A29C, U30G, U31G
DNA 1: CAATCTGAATTCCGGTCTCCC
DNA 2: TGGTGGCTACGACGGGATT
B20: GCCACGU (DNA:RNA)
RNA: B1 RNA with U26C, U27C, G29C, A30G, A31U
DNA 1: CAATCTGAATTCCGGTCTCCC
DNA 2: TGGTGGCTACGACGGGATT
B21: GCACCGU (DNA:RNA)
RNA: B3 RNA with A25G, G26C, U28C, A29C, U30G
DNA 1: CAATCTGAATTCCGGTCTCCC
DNA 2: TGGTGGCTACGACGGGATT
B22: AGCACGU (DNA:RNA)
RNA: B3 RNA with A27C, U28A, A29C, U30G
DNA 1: CAATCTGAATTCCGGTCTCCC
DNA 2: TGGTGGCTACGACGGGATT
B23: CACGUUU (DNA:RNA)
RNA: B3 RNA with A25C, G26A, A27C, U28G, A29U
DNA 1: CAATCTGAATTCCGGTCTCCC
DNA 2: TGGTGGCTACGACGGGATT
B24: ACGUUUU (DNA:RNA)
RNA: B3 RNA with G26C, A27G, A29U
DNA 1: CAATCTGAATTCCGGTCTCCC
DNA 2: TGGTGGCTACGACGGGATT
B25: GCACGGU (DNA:RNA)
RNA: B3 RNA with A25G, G26C, U28C, A29G, U30G
DNA 1: CAATCTGAATTCCGGTCTCCC
DNA 2: TGGTGGCTACGACGGGATT
B26: GCACCGG (DNA:RNA)
RNA: B3 RNA with A25G, G26C, U28C, A29C, U30G, U31G
DNA 1: CAATCTGAATTCCGGTCTCCC
DNA 2: TGGTGGCTACGACGGGATT
B27: AGCACCG (DNA:RNA)
RNA: B3 RNA with A27C, U28A, A29C, U30C, U31G
DNA 1: CAATCTGAATTCCGGTCTCCC
DNA 2: TGGTGGCTACGACGGGATT
B28: GGCUAAG (DNA:RNA)
RNA: B3 RNA with A25G, A27C, U30A, U31G
DNA 1: CAATCTGAATTCCGGTCTCCC
DNA 2: TGGTGGCTACGACGGGATT
B29: CUCGGCA (DNA:RNA)
RNA: B1 RNA with G25C, U27C, A28G, A30C
DNA 1: CAATCTGAATTCCGGTCTCCC
DNA 2: TGGTGGCTACGACGGGATT
B30: AACGACU (DNA:RNA)
RNA: B3 RNA with G26A, A27C, U28G, U30C
DNA 1: CAATCTGAATTCCGGTCTCCC
DNA 2: TGGTGGCTACGACGGGATT
B31: AUAAAAA (DNA:RNA)
RNA: B1 RNA with G25A, U27A, G29A
DNA 1: CAATCTGAATTCCGGTCTCCC
DNA 2: TGGTGGCTACGACGGGATT

For the assay, the target named is T1, RBFOX1 RRM. The experiment in a line: EMSA; HiTS-Eq, 1 nM pool, 10 min; buffer printed only for the single-RNA assays: 10 mM Tris pH 7.5, 150 mM NaCl, 3.4 mM EDTA, 0.001% NP-40, 30 C. The settings on record: tags: His6 N-terminal (pET28a); label: 5' 32P. Summed up: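 Relative association constants, normalised to the cognate motif, were derived by comparing read counts of each RNA species with those of the control reaction. The RNA sequenced was the free fraction, separated by 8% native PAGE after a 10 min equilibration in 50 µL of 1 nM 5′-radiolabelled RNA (7 randomized nucleotides) with increasing concentrations of purified wild-type or mutant RbFox RRM.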
On to B1, for which the binding signal is 0.0142 KA relative to UGCAUGU. In the case of B2 it was 0.0109 KA relative to UGCAUGU. In the case of B3 it was 0.00865 KA relative to UGCAUGU; in that of B4, 0.0144 KA relative to UGCAUGU; in that of B5, 0.032 KA relative to UGCAUGU.

B6: the binding signal is 0.0227 KA relative to UGCAUGU. In the case of B7 it was 0.0161 KA relative to UGCAUGU; in that of B8, 0.0043 KA relative to UGCAUGU.

Regarding B9, the binding signal was 0.0491 KA relative to UGCAUGU. Under B10 stands 0.0252 KA relative to UGCAUGU; under B11, 0.00169 KA relative to UGCAUGU; under B12, 0.00773 KA relative to UGCAUGU. In the case of B13 it was 0.00497 KA relative to UGCAUGU; in that of B14, 0.0111 KA relative to UGCAUGU; in that of B15, 0.0102 KA relative to UGCAUGU. Under B16 stands 0.0261 KA relative to UGCAUGU.

As for B17, the binding signal is 0.0433 KA relative to UGCAUGU.

Take B18: the binding signal was 0.043 KA relative to UGCAUGU. In the case of B19 it was 0.0278 KA relative to UGCAUGU. In the case of B20 it was 0.011 KA relative to UGCAUGU; in that of B21, 0.0125 KA relative to UGCAUGU.

In the case of B22, the binding signal was 0.0367 KA relative to UGCAUGU. In the case of B23 it was 0.00574 KA relative to UGCAUGU; in that of B24, 0.00473 KA relative to UGCAUGU. Under B25 stands 0.0324 KA relative to UGCAUGU; under B26, 0.00674 KA relative to UGCAUGU; under B27, 0.00835 KA relative to UGCAUGU.

With B28, the binding signal is 0.0134 KA relative to UGCAUGU. B29: the binding signal was 0.0189 KA relative to UGCAUGU.

Regarding B30, the binding signal is 0.00509 KA relative to UGCAUGU. Under B31 stands 0.00125 KA relative to UGCAUGU.

The values above are taken from publication PMC9911399, “Two distinct binding modes provide the RNA-binding protein RbFox with extraordinary sequence specificity”.
